{"source": "PubChem BioAssay", "key": {"[1]": {"molecular_target": "Nuclear receptor coactivator 3 (Homo sapiens) (UniProt Q9Y6Q9)", "sequence (Q9Y6Q9 whole entry, looked up, the tested form may be a part)": "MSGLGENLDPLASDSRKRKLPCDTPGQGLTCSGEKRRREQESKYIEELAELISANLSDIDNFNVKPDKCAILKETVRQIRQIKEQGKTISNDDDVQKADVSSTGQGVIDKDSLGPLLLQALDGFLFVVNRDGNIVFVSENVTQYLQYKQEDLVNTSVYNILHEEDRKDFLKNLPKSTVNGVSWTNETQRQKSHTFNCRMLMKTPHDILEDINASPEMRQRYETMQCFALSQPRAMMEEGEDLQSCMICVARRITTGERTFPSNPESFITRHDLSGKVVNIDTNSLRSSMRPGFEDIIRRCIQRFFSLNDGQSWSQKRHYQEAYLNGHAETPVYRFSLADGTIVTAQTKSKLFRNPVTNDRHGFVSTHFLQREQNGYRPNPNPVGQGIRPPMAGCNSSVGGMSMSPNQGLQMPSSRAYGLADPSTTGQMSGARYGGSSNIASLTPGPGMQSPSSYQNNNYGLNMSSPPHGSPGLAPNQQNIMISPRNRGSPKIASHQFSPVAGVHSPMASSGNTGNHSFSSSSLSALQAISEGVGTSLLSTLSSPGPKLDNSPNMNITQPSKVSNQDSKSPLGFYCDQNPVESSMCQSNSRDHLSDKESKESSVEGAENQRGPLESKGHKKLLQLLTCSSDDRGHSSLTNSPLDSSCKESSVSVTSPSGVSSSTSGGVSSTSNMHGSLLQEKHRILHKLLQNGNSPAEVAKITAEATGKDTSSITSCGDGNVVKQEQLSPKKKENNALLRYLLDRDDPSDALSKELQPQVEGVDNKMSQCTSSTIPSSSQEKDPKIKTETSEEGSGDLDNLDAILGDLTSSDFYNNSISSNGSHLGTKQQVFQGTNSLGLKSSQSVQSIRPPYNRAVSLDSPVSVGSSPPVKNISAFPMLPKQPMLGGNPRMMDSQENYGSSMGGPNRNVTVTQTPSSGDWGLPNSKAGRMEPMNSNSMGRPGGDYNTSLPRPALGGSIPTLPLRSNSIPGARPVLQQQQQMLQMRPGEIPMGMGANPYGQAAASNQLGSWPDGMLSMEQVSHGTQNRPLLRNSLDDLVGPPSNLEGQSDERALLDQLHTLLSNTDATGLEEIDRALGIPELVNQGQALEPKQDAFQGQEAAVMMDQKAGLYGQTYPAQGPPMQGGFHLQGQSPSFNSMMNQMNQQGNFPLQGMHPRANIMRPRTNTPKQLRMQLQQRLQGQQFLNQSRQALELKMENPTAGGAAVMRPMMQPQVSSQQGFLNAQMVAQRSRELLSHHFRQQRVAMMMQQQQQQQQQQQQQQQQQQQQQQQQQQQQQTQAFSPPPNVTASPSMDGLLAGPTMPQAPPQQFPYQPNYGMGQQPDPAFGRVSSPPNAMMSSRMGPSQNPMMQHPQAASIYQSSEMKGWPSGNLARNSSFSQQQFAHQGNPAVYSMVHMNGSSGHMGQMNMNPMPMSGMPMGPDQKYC", "test": "SRC3 coactivator transcriptional activity inhibitors, confirmation, cell-based, luminescence, quadruplicate (AID 588792;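 active = mean inhibition over 43.08%, the solvent-only control mean plus 3 SD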;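 also: 0% = DMSO treated cells and 100% = gossypol at 36 µM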)", "settings": "HEK293 GAL4-SRC3 luciferase reporter, at 3.6 µM, active compounds read high"}, "[2]": {"test_system": "transactivating tegument protein VP16 (Human herpesvirus 1), Gal4-VP16 luciferase reporter", "test": "VP16 transactivation inhibitors, counter-screen for SRC3 inhibitor project, cell-based, luminescence, high throughput (AID 588794; in the data active = inhibition above about 30%)", "settings": "mammalian cells, VP16-driven luciferase reporter luminescence; at 3.6 µM; active compounds read high"}, "[3]": {"molecular_target": "Nuclear receptor coactivator 1 (Homo sapiens) (UniProt Q15788)", "sequence (Q15788 whole entry, looked up, the tested form may be a part)": "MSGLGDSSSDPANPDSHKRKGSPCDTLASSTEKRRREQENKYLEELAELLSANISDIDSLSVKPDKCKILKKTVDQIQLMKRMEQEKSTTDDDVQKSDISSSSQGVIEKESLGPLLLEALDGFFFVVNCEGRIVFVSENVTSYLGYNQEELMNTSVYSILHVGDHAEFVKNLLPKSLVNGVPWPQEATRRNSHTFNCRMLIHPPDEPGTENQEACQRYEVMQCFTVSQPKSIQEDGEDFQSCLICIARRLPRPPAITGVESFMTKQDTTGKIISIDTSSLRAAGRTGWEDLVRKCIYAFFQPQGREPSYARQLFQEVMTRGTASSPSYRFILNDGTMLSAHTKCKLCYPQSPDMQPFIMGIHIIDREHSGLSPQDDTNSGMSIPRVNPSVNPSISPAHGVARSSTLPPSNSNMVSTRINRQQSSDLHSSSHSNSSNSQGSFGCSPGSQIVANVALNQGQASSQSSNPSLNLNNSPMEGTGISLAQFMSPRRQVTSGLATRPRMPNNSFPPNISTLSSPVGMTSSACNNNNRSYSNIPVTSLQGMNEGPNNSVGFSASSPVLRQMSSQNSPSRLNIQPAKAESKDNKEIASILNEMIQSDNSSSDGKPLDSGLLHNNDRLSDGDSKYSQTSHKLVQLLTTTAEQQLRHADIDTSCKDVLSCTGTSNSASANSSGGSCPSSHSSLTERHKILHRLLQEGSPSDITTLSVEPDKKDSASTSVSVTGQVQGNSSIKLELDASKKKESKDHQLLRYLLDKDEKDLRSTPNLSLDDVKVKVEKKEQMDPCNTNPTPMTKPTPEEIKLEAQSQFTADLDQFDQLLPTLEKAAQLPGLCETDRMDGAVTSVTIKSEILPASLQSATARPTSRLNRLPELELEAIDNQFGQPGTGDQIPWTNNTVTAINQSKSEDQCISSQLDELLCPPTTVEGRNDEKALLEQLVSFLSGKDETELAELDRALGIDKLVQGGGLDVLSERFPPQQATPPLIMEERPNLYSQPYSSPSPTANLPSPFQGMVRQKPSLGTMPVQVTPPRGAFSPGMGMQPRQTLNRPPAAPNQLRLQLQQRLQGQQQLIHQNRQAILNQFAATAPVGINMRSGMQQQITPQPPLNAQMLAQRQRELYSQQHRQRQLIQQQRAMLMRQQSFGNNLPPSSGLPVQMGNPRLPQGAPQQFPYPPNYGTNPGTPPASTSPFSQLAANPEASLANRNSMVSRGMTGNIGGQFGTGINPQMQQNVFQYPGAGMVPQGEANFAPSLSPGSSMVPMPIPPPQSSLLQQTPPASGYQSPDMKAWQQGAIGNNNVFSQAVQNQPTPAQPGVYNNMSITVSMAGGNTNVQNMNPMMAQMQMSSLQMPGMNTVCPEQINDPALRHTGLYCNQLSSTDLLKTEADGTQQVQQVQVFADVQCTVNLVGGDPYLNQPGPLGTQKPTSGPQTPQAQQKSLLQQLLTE", "test": "SRC1 coactivator transcriptional activity inhibitors, confirmation, cell-based, luminescence, quadruplicate (AID 588820);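 also: 0% = DMSO wells and 100% = gossypol 36 µM treated wells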", "settings": "HEK293 GAL4-SRC1 luciferase reporter, at 3.6 µM, active compounds read high"}, "[4]": {"test": "VP16 transactivation inhibitors, counter-screen for SRC1 inhibitor project, cell-based, luminescence, high throughput (AID 588824; in the data active = inhibition above about 25%)", "settings": "cell-based VP16 transactivation luciferase luminescence; at 3.6 µM; active compounds read high"}, "[5]": {"test": "StAR promoter reporter inhibitors, counter-screen for LRH-1 inverse agonist project, cell-based, luminescence, high throughput (AID 651611; in the data active = inhibition above about 28%)", "settings": "StAR promoter luciferase reporter counterscreen, at 3.6 µM, active compounds read high"}, "[6]": {"molecular_target": "Nuclear receptor subfamily 5 group A member 2 (Homo sapiens) (UniProt O00482)", "sequence (O00482 whole entry, looked up)": "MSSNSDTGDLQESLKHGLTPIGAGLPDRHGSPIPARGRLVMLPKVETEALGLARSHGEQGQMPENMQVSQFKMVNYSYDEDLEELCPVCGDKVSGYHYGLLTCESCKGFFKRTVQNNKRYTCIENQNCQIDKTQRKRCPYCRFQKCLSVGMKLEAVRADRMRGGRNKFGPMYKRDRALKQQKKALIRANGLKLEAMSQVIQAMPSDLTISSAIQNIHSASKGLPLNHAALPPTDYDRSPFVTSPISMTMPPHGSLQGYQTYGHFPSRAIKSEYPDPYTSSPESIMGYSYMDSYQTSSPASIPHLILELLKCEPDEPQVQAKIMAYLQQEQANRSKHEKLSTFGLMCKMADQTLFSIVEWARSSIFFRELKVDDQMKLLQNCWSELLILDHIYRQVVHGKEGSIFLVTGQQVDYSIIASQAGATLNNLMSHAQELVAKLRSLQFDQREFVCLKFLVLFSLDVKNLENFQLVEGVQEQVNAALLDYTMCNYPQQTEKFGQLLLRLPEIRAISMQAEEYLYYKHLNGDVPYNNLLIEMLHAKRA", "test": "LRH-1 (NR5A2) inverse agonists, retest, confirmation, cell-based, luminescence (AID 651613; in the data active = inhibition above about 42%;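 also: HEK293T cells co-transfected with LRH-1 and StAR promoter luciferase reporter; 0% = vehicle wells and 100% = parental cells lacking receptor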)", "settings": "cell-based LRH-1 luciferase reporter, inverse agonism; at 3.6 µM; active compounds read high"}, "[7]": {"molecular_target": "Steroidogenic factor 1 (Homo sapiens) (UniProt Q13285)", "test": "SF1 (NR5A1) inverse agonists, counter-screen for LRH-1 inverse agonist project, cell-based, luminescence, high throughput (AID 651614; in the data active = inhibition above about 44%;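 also: cells cotransfected with StAR promoter reporter and SF1 expression vector; 0% = vehicle on cells with receptor and 100% = vehicle on cells lacking receptor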)", "settings": "cell-based SF1 luciferase reporter, at 3.6 µM, active compounds read high"}, "[8]": {"test": "VP16 transactivation reporter inhibitors, counter-screen for LRH-1 inverse agonist project, cell-based, luminescence, high throughput (AID 651615; in the data active = inhibition above about 33%)", "settings": "Gal4-VP16 luciferase reporter cells, at 3.6 µM, active compounds read high"}, "[9]": {"test_system": "transactivating tegument protein VP16 (Human herpesvirus 1)", "test": "VP16 transactivation reporter inhibitors, counter-screen for SRC2 inhibitor project, cell-based, luminescence, single concentration (AID 652007; in the data active = inhibition above about 36%)", "settings": "cell-based VP16 transactivation luciferase reporter, at 8.9 µM, active compounds read high"}, "[10]": {"molecular_target": "Nuclear receptor coactivator 2 (Homo sapiens) (UniProt Q15596)", "sequence (Q15596 whole entry, looked up, the tested form may be a part)": "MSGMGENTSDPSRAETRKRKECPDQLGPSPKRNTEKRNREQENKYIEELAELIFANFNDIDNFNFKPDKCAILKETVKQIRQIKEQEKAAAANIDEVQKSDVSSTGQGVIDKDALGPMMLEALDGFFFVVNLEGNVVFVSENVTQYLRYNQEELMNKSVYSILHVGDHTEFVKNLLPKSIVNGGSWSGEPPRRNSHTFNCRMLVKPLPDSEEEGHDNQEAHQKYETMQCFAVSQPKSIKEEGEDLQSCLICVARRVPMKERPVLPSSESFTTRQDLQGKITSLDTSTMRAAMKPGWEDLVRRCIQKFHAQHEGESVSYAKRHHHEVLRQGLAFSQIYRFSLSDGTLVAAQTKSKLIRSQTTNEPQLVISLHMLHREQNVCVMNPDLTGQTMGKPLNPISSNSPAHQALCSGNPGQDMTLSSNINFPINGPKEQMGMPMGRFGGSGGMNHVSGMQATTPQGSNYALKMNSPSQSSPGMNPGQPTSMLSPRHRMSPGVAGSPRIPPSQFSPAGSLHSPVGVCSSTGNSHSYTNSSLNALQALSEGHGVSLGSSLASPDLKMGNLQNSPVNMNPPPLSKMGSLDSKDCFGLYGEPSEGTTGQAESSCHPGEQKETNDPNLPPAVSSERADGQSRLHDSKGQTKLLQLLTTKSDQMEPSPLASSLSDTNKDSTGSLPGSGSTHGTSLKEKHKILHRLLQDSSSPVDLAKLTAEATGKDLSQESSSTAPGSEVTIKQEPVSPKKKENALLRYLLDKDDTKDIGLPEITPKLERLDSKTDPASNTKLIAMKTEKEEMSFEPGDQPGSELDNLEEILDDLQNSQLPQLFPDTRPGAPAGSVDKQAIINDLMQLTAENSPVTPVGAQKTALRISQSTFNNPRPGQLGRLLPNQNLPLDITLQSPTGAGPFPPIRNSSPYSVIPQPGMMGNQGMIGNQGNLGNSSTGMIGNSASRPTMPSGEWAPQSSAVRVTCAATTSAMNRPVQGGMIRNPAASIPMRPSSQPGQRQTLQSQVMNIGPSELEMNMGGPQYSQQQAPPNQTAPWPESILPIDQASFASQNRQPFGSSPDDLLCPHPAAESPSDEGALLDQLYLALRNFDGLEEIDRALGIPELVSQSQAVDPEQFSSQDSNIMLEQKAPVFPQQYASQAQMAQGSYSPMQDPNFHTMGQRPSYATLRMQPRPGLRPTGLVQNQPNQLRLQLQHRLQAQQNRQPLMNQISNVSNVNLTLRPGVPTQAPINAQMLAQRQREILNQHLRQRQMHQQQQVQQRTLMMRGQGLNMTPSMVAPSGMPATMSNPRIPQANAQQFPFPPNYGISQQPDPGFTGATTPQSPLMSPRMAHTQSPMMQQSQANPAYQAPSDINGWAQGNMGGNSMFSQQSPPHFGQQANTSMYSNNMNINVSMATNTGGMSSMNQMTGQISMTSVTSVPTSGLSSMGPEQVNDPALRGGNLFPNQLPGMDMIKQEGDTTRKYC", "test": "SRC2 coactivator transcriptional activity inhibitors, confirmation, cell-based, luminescence, HEK293, triplicate (AID 652008;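 active = mean inhibition above 46.5%, the solvent-only control mean plus 3 SD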;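 also: 0% = DMSO-treated cells and 100% = Gossypol at 36 µM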)", "settings": "HEK293 GAL4-SRC2 luciferase reporter, at 8.9 µM, active compounds read high"}}, "note": "Several values for one entry are separate records, joined by “and”; a condition that tells them apart may be missing. Identical values can stand only once. A number with no mark means an inactive call. Activity calls are given as the source filed them.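 The calls were made as follows, unless noted: active = mean inhibition above 46.68%, the untreated control wells mean plus 3 SD; inactive = the rest.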"}
{"smiles": "COc1ccc(-c2nsc3c(N4CCCCC4C)ncnc23)cc1", "note": "(stereo not given)", "values": [{"measurement": "inhibition", "setting": "[1]", "value": "84.2% (active)"}, {"measurement": "inhibition", "setting": "[2]", "value": "80.4% (active)"}, {"measurement": "inhibition", "setting": "[3]", "value": "70.2% (active)"}, {"measurement": "inhibition", "setting": "[4]", "value": "68.4% (active)"}, {"measurement": "inhibition", "setting": "[5]", "value": "80.2% (active)"}, {"measurement": "inhibition", "setting": "[6]", "value": "59.2% (active)"}, {"measurement": "inhibition", "setting": "[7]", "value": "80.9% (active)"}, {"measurement": "inhibition", "setting": "[8]", "value": "67% (active)"}, {"measurement": "inhibition", "setting": "[9]", "value": "83.1% (active)"}, {"measurement": "inhibition", "setting": "[10]", "value": "93.3% (active)"}]}
{"smiles": "NC(=S)NN=Cc1nccc2c(C(F)(F)C(F)(F)C(F)(F)F)cccc12", "values": [{"measurement": "inhibition", "setting": "[1]", "value": "93.5% (active)"}, {"measurement": "inhibition", "setting": "[2]", "value": "87.2% (active)"}, {"measurement": "inhibition", "setting": "[3]", "value": "85.5% (active)"}, {"measurement": "inhibition", "setting": "[4]", "value": "88.5% (active)"}, {"measurement": "inhibition", "setting": "[5]", "value": "92.3% (active)"}, {"measurement": "inhibition", "setting": "[6]", "value": "107% (active)"}, {"measurement": "inhibition", "setting": "[7]", "value": "95.6% (active)"}, {"measurement": "inhibition", "setting": "[8]", "value": "82.1% (active)"}, {"measurement": "inhibition", "setting": "[9]", "value": -16.1, "unit": "%"}, {"measurement": "inhibition", "setting": "[10]", "value": 18.2, "unit": "%"}]}
{"smiles": "N#Cc1c(N)n(C2OC(CO)C(O)C2O)c2ncnc(N)c12", "note": "(stereo not given)", "values": [{"measurement": "inhibition", "setting": "[1]", "value": "96% (active)"}, {"measurement": "inhibition", "setting": "[2]", "value": "96% (active)"}, {"measurement": "inhibition", "setting": "[3]", "value": "79.9% (active)"}, {"measurement": "inhibition", "setting": "[4]", "value": "95.1% (active)"}, {"measurement": "inhibition", "setting": "[5]", "value": "85.9% (active)"}, {"measurement": "inhibition", "setting": "[6]", "value": "106% (active)"}, {"measurement": "inhibition", "setting": "[7]", "value": "95.6% (active)"}, {"measurement": "inhibition", "setting": "[8]", "value": "96.3% (active)"}, {"measurement": "inhibition", "setting": "[9]", "value": "62% (active)"}, {"measurement": "inhibition", "setting": "[10]", "value": "66.3% (active)"}]}
{"smiles": "O=C(NCCc1ccccc1)c1ccc2c(c1)OCCCO2", "values": [{"measurement": "inhibition", "setting": "[1]", "value": "68.3% (active)"}, {"measurement": "inhibition", "setting": "[2]", "value": "67.7% (active)"}, {"measurement": "inhibition", "setting": "[3]", "value": 31.9, "unit": "%"}, {"measurement": "inhibition", "setting": "[4]", "value": "53.5% (active)"}, {"measurement": "inhibition", "setting": "[5]", "value": "75.5% (active)"}, {"measurement": "inhibition", "setting": "[6]", "value": "62.5% (active)"}, {"measurement": "inhibition", "setting": "[7]", "value": "78.5% (active)"}, {"measurement": "inhibition", "setting": "[8]", "value": "66.5% (active)"}, {"measurement": "inhibition", "setting": "[9]", "value": "78.8% (active)"}, {"measurement": "inhibition", "setting": "[10]", "value": "87.7% (active)"}]}
{"smiles": "CC1CCC(C(C)C)C(OC(=O)Cn2c(-c3ccccc3)[n+](C)c3ccccc32)C1", "note": "(stereo not given)", "values": [{"measurement": "inhibition", "setting": "[1]", "value": "74.8% (active) and 54.2% (active)"}, {"measurement": "inhibition", "setting": "[2]", "value": "76.2% (active) and 68% (active)"}, {"measurement": "inhibition", "setting": "[3]", "value": "55.1% (active) and 49.6% (active)"}, {"measurement": "inhibition", "setting": "[4]", "value": "75.8% (active) and 65.7% (active)"}, {"measurement": "inhibition", "setting": "[5]", "value": "54% (active)"}, {"measurement": "inhibition", "setting": "[6]", "value": "108% (active)"}, {"measurement": "inhibition", "setting": "[7]", "value": "83.8% (active)"}, {"measurement": "inhibition", "setting": "[8]", "value": "94.5% (active)"}, {"measurement": "inhibition", "setting": "[9]", "value": "49.1% (active)"}, {"measurement": "inhibition", "setting": "[10]", "value": 30.4, "unit": "%"}]}
{"smiles": "CC(C)CCCCCCCCCCCCC(=O)NCC(=O)NC1C(C)OC(Nc2ncnc3nc[nH]c23)C(O)C1O", "note": "(stereo not given)", "values": [{"measurement": "inhibition", "setting": "[1]", "value": "98.9% (active)"}, {"measurement": "inhibition", "setting": "[2]", "value": "98.8% (active)"}, {"measurement": "inhibition", "setting": "[3]", "value": "96.6% (active)"}, {"measurement": "inhibition", "setting": "[4]", "value": "98.8% (active)"}, {"measurement": "inhibition", "setting": "[5]", "value": "94.7% (active)"}, {"measurement": "inhibition", "setting": "[6]", "value": "111% (active)"}, {"measurement": "inhibition", "setting": "[7]", "value": "97.7% (active)"}, {"measurement": "inhibition", "setting": "[8]", "value": "95.8% (active)"}, {"measurement": "inhibition", "setting": "[9]", "value": "76.9% (active)"}, {"measurement": "inhibition", "setting": "[10]", "value": "72.2% (active)"}]}
{"smiles": "COC(=O)Cc1ccc(NC(=O)c2ccc(C(C)(C)C)cc2)cc1", "values": [{"measurement": "inhibition", "setting": "[1]", "value": "55.9% (active)"}, {"measurement": "inhibition", "setting": "[2]", "value": "40.7% (active)"}, {"measurement": "inhibition", "setting": "[3]", "value": 43.4, "unit": "%"}, {"measurement": "inhibition", "setting": "[4]", "value": "44.8% (active)"}, {"measurement": "inhibition", "setting": "[5]", "value": "54.3% (active)"}, {"measurement": "inhibition", "setting": "[6]", "value": "76.9% (active)"}, {"measurement": "inhibition", "setting": "[7]", "value": "67.3% (active)"}, {"measurement": "inhibition", "setting": "[8]", "value": "50.8% (active)"}, {"measurement": "inhibition", "setting": "[9]", "value": 21.1, "unit": "%"}, {"measurement": "inhibition", "setting": "[10]", "value": "92.9% (active)"}]}
